Assay results: PubChem BioAssay (NCI)
Compounds without any hit were thinned out: in the full panel of roughly 83,000, 20% have a hit.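 Activity criterion: percent growth below 10, measured after cells in 96-well plates were exposed to a single compound concentration for 48 hours.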 A number with no mark means an inactive call. Calls of active or inactive are those of the source.

Legend:
Assay in all cases: NCI-60 one-dose screen, 48 h (100 = growth as untreated, 0 = no growth, -100 = all killed)
[1] = tested on: SR leukemia; conditions: 10 µM unless noted
[2] = tested on: RPMI-8226 leukemia; conditions: 10 µM
[3] = tested on: OVCAR-8 ovarian; conditions: 10 µM unless noted
[4] = tested on: OVCAR-5 ovarian; conditions: 10 µM unless noted
[5] = tested on: OVCAR-4 ovarian; conditions: 10 µM unless noted
[6] = tested on: SK-OV-3 ovarian; conditions: 10 µM
[7] = tested on: IGROV1 ovarian; conditions: 10 µM unless noted
[8] = tested on: OVCAR-3 ovarian; conditions: 10 µM unless noted
[9] = tested on: T-47D breast; conditions: 10 µM
[10] = tested on: BT-549 breast; conditions: 10 µM unless noted
[11] = tested on: MDA-MB-435 melanoma; conditions: 10 µM unless noted
[12] = tested on: SW-620 colon; conditions: 10 µM unless noted
[13] = tested on: MCF7 breast; conditions: 10 µM unless noted
[14] = tested on: HCT-116 colon; conditions: 10 µM unless noted
[15] = tested on: KM12 colon; conditions: 10 µM unless noted
[16] = tested on: HS 578T breast; conditions: 10 µM unless noted
[17] = tested on: HCC-2998 colon; conditions: 10 µM unless noted
[18] = tested on: NCI/ADR-RES ovarian; conditions: 10 µM unless noted

SMILES | growth [1] | growth [2] | growth [3] | growth [4] | growth [5] | growth [6] | growth [7] | growth [8] | growth [9] | growth [10] | growth [11] | growth [12] | growth [13] | growth [14] | growth [15] | growth [16] | growth [17] | growth [18]
COc1ccc(-c2nn(-c3ccc(NC(=O)c4ccc(Cl)c(Cl)c4)cc3)cc2-c2ccncc2)cc1Cl | 27.4% | -35.4% (active) | 63.8% | 60.9% | 79.5% | 65.6% | 61.9% | 56.7% | 64.9% | 42.8% | 54.3% | 32.1% | 31.5% | 23.2% | 5.24% (active) | – | – | –
COc1ccccc1CNCCCCCCCCCCCCN1C(=O)c2ccc3c4c(ccc(c24)C1=O)C(=O)N(CCCCCCCCCCCCNCc1ccccc1OC)C3=O | 7.77% (active) | 2.41% (active) | -60.9% (active) | 100% | 92.3% | 117% | 83% | 44.5% | 119% | 70.5% | 58% | 74.1% | 26.7% | -43% (active) | 46.6% | -9.15% (active) | 80.9% | –
Cc1ccc(S(=O)(=O)N2C/C(=C\c3cc(F)cc(F)c3)C(=O)/C(=C/c3cc(F)cc(F)c3)C2)cc1 | 3.56% (active) | -15.1% (active) | -29% (active) | -30.6% (active) | -31.4% (active) | 14.9% | -58.6% (active) | -82.9% (active) | -0.238% (active) | -16.9% (active) | -76.6% (active) | -47% (active) | -75.4% (active) | -93.9% (active) | -30.6% (active) | 11.3% | -82.6% (active) | –
COc1ccc2nc(-n3nc(C)cc3C)c(-n3nc(C)cc3C)nc2c1 | 95% | 102% | 126% | 103% | 111% | 113% | 113% | 126% | 105% | 104% | 102% | 107% | 109% | 96% | 116% | – | 89.8% | 100%
COC(=O)CCC(=O)c1ccccc1 | 90.9% | 98.6% | 102% | 98.4% | 112% | 119% | – | 111% | 102% | 107% | 96.9% | 106% | 96.1% | 108% | 110% | 123% | – | –
COc1ccc(-c2nc3sc(C)nn3c2-c2nc3cc(C)c(C)cc3[nH]2)cc1 | 76.6% | 83.3% | 89.6% | 103% | 94.1% | 99.5% | 98.4% | 104% | 95.4% | 96.5% | 95.6% | 98.5% | 88.6% | 97.5% | 103% | – | 106% | 86.6%
O=C(NCc1ccc(F)cc1)C1CN(c2ccc(Cl)cc2)N(c2ccc(Cl)cc2)C1=O (configuration not stated) | 24.3% | 72.8% | 80% | 85.6% | 66.6% | – | 77.4% | 9.08% (active) | 49.9% | 61.2% | -21.8% (active) | 36.7% | 29.6% | 48.8% | 33.2% | 52.6% | 84.6% | 52.9%
CC(C)NCC(O)COc1ccc(CCOCC2CC2)cc1 (configuration not stated) | 78.3% | 99.1% | 93% | 107% | 82.5% | 113% | 113% | 112% | 103% | 116% | 103% | 102% | 107% | 106% | 113% | 109% | – | –
CCCCc1ccc(C(O)(CCN2CC3CCC(CC3)C2)c2ccccc2)cc1 (configuration not stated) | 68% | 72.2% | 104% | 90.9% | 97% | 91.2% | 95.2% | 91.9% | 73.8% | 90.2% | 98.2% | 95.7% | 95.7% | 77% | 93.2% | – | 90.1% | 98.3%
O=C1C(Br)=C(c2ccccc2)C(=O)C(Br)=C1c1ccccc1 | 71.1% | 99.2% | 91.9% | 96.7% | 90% | 95.4% | 105% | 110% | 73.4% | 97.7% | 91.4% | 94.2% | 92.6% | 90.3% | 102% | 97.2% | 98.2% | –
CN1CCN(c2nc(-c3ccncc3)nc3sc4c(c23)CCCCCC4)CC1 | 32.5% | 69% | 82.9% | 81.3% | 71.7% | 72.9% | 76.2% | 93.5% | 90.9% | 44.3% | 77.7% | 77.1% | 60.6% | 56.5% | 90.9% | 5.17% (active) | 37.4% | –
CC(C)N1CCN(c2ccc(OC[C@H]3CO[C@](Cn4cncn4)(c4ccc(Cl)cc4Cl)O3)cc2)CC1 | 58.1% | 88.7% | 100% | 85.1% | 99.2% | 94% | 104% | 102% | 105% | 84.4% | 69.7% | 98.4% | 95% | 77.7% | 95.4% | 84% | 104% | –
Cc1ccc(S(=O)(=O)c2ccc3[nH]c(=O)[nH]c(=O)c3c2)cc1 | 82.3% | 95.6% | 95.2% | 107% | 97.9% | 97.2% | 104% | 110% | 90.9% | 92.4% | 116% | 105% | 91.5% | 90.9% | 106% | 101% | – | –
COc1ccc(OC2=C(C#N)C(=N)N3c4ccccc4Sc4ccccc4C3N2)cc1 (configuration not stated) | 104% | 88% | 102% | 102% | 112% | 79.3% | 63% | 92.1% | 87% | 96.9% | – | – | 95.6% | 103% | 97.7% | – | 95.2% | 85.2%
CCCCC(CCCC)(S(=O)(=O)CC)S(=O)(=O)CC | 92.3% | 90.8% | 102% | 103% | 110% | – | 104% | 105% | 101% | 96.6% | 97.4% | 102% | 105% | 98.9% | 96.7% | 104% | 111% | 102%
COc1cc(-c2ccc3cc(OC)c(OC)c(OC)c3c2)cc(OC)c1OC | 4.29% (active) | 53.1% | 78.4% | 82% | 61.2% | – | 68.6% | 78.9% | 50.7% | 72.2% | -16.7% (active) | 47.3% | 49.4% | 54.1% | 37.5% | 69.1% | – | 36.6%
Cc1cccc2c(=O)c3c(sc12)c(NCCCN)nc1ccccc13 | -5.48% (active) | -29.9% (active) | 27.3% | 51.7% | 47.4% | – | -24.1% (active) | 39.4% | 43.9% | 65.9% | -75.4% (active) | -72% (active) | -78.9% (active) | -92% (active) | -64.4% (active) | 24.6% | -30.9% (active) | 24%
Cc1cc(=O)c2c(C)ccc(C)c2[nH]1 | 110% | 105% | 94.5% | 97.3% | 106% | – | 103% | 169% | 96.1% | 123% | 104% | 104% | 93.5% | 96.3% | 130% | 108% | 91.2% | 100%
